Records with an inconclusive call do not appear. The source made the active and inactive calls. The call rests on the fitted dose curve; in most records, active means well fitted curve in the direction sought with a large enough effect in the repeat runs; inconclusive means weak or mixed curves; inactive means no such curve, though single readings can be large; an effect the other way counts as inactive or inconclusive.
Assay: A CellTox Green Cytotoxicity Assay to monitor cytotoxicity in HepG2 cells - 8 hour (AID 1224890); further: nearly all actives have a fitted effect of over 45% in size
Settings: CellTox Green fluorescence; series mostly up to 76.8 µM; cytotoxicity increase: at the top concentration
In short: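 HepG2 cells were seeded together with the CellTox Green dye at 600 cells/well, left 5 h at 37 C/5% CO2, then given compounds in DMSO. Fluorescence from dye bound to dead-cell DNA was read repeatedly over 40 h of treatment at 37 C.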
On the % scale 0 is the no-effect control and ±100 the full control effect.

Structure (SMILES)	cytotoxicity increase
O=C(O)/C=C/c1ccc(Cn2ccnc2)cc1	-10.8% [at 35.3 µM] (inactive)
NC1CCN(c2cccc(Cl)n2)CC1	2.74% [at 35.3 µM] (inactive)
CC(C)CCOC(=O)CC(C)C	-1.69% (inactive)
C[C@H]1O[C@@H](n2cc(F)c(=O)[nH]c2=O)[C@H](O)[C@@H]1O	-26.5% [at 35.3 µM] (inactive)
Nc1cc(N)cc(C(=O)O)c1	4.1% (inactive)
CCO[Si](C)(OCC)OCC	-6.14% (inactive)
CCN1CCCC1CNC(=O)c1cc(S(N)(=O)=O)ccc1OC (configuration not stated)	-8.51% (inactive)
COc1ccc(COC=O)cc1	0.0141% (inactive)
C#CC(O)CCCCC (configuration not stated)	2.96% (inactive)
CCC(=O)Nc1cccc(N)c1	-0.407% (inactive)
O=S(=O)(O)c1ccccc1O	-13.7% (inactive)
CC(C)(C)C(=O)/C=C/c1ccc(Cl)cc1	-9.23% (inactive)
CCCCC1CCCCC(=O)O1 (configuration not stated)	1.59% (inactive)
COC(=O)c1ccc(C(=O)OC)c(C(=O)OC)c1	-10.4% (inactive)
NS(=O)(=O)c1cc2c(cc1C(F)(F)F)NC(Cc1ccccc1)NS2(=O)=O (configuration not stated)	-3.06% [at 35.3 µM] (inactive)
CC(C)c1cccc(C(C)C)c1N	20.2% (inactive)
Nc1ncnc2c1ncn2Cc1c(F)cccc1Cl	-17.5% [at 35.3 µM] (inactive)
CC(=O)O[C@H](CC(=O)[O-])C[N+](C)(C)C	-4.96% (inactive)
N#CC1(O)CCCCC1	-1.12% (inactive)

Structure (SMILES)	cytotoxicity increase
O=C1OC(=O)c2cc([N+](=O)[O-])ccc21	-9.84% (inactive)
CCCCCCCCCCC1CO1 (configuration not stated)	2.98% (inactive)
CCCC=O	-0.466% (inactive)
Cc1cc(C)c(NC(=O)CN(CC(=O)O)CC(=O)O)c(C)c1Br	-15% [at 35.3 µM] (inactive)
Cc1ccccc1C(=O)O	-4.26% (inactive)
CO[Si](CCCNCCC[Si](OC)(OC)OC)(OC)OC	-7.41% (inactive)
FC(F)(F)C(F)(F)C(F)(F)C(F)(F)C(F)(F)C(F)(F)C(F)(F)C(F)(F)C(F)(F)C(F)(F)F	-4.05% [at 6.97 µM] (inactive)
CC(C)CCCC(C)CCCC(C)CCCCC(C)CCCC(C)CCCC(C)C (configuration not stated)	2.24% [at 35.3 µM] (inactive)
CC(C)=CC(=O)O	1.8% (inactive)
C1C2OC2C2C1C1CC2C2OC12 (configuration not stated)	-2.43% (inactive)
C=CCOCC(O)CS(=O)(=O)O (configuration not stated)	0.909% (inactive)
C(=C(c1ccccc1)c1ccccc1)c1ccccc1	-13% (inactive)
CN(C)CCn1nnnc1SCC1=C(C(=O)O)N2C(=O)[C@@H](NC(=O)Cc3csc(N)n3)[C@H]2SC1	1.45% [at 35.3 µM] (inactive)
CSc1ccc(C=O)cc1	-0.19% (inactive)
Oc1ccc2c(c1)OC[C@@H](N1CCC(O)(c3ccc(F)cc3)CC1)[C@H]2O	-10.1% [at 35.3 µM] (inactive)
OC/C=C/c1ccccc1	16.8% (inactive)
C#CC(C)(O)CC(C)C (configuration not stated)	0.273% (inactive)
CCCC(C)C(=O)O (configuration not stated)	10.8% (inactive)
CC/C=C\C#N	9.26% (inactive)

Assay: qHTS assay to identify small molecule antagonists of the estrogen receptor alpha (ER-alpha) signaling pathway using the BG1 cell line in the presence of 0.1 nM 17-beta-estradiol - cell viability counter screen (AID 1259241); further: nearly all actives have a fitted effect of over 40% in size
Settings: VM7Luc4E2 (BG1) viability, CellTiter-Fluor protease, 22 h, 0.1 nM estradiol agonist added; series mostly up to 92.4 µM; activity change, negative = cytotoxicity: at the top concentration
In short: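 Estradiol-stimulated (0.1 nM) VM7Luc4E2 cells exposed to compounds 22 hr; viability measured by fluorescence of cleaved CellTiter-Fluor substrate after 30 min.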

Structure (SMILES)	activity change, negative = cytotoxicity
O=C(O)/C=C/c1ccc(Cn2ccnc2)cc1	-0.46% [at 42.5 µM] (inactive)
NC1CCN(c2cccc(Cl)n2)CC1	-5.05% [at 42.5 µM] (inactive)
CC(C)CCOC(=O)CC(C)C	-2.21% (inactive)
C[C@H]1O[C@@H](n2cc(F)c(=O)[nH]c2=O)[C@H](O)[C@@H]1O	-3.09% [at 42.5 µM] (inactive)
Nc1cc(N)cc(C(=O)O)c1	-2.65% (inactive)
CCO[Si](C)(OCC)OCC	-6.28% (inactive)
CCN1CCCC1CNC(=O)c1cc(S(N)(=O)=O)ccc1OC (configuration not stated)	-2.9% (inactive)
COc1ccc(COC=O)cc1	0.12% (inactive)
C#CC(O)CCCCC (configuration not stated)	5.43% (inactive)
CCC(=O)Nc1cccc(N)c1	3.82% (inactive)
O=S(=O)(O)c1ccccc1O	-1.74% (inactive)
CC(C)(C)C(=O)/C=C/c1ccc(Cl)cc1	-0.263% (inactive)
CCCCC1CCCCC(=O)O1 (configuration not stated)	28.5% (inactive)
COC(=O)c1ccc(C(=O)OC)c(C(=O)OC)c1	-18.2% (inactive)
NS(=O)(=O)c1cc2c(cc1C(F)(F)F)NC(Cc1ccccc1)NS2(=O)=O (configuration not stated)	-0.612% [at 42.5 µM] (inactive)
CC(C)c1cccc(C(C)C)c1N	0.198% (inactive)
Nc1ncnc2c1ncn2Cc1c(F)cccc1Cl	-0.716% [at 42.5 µM] (inactive)
CC(=O)O[C@H](CC(=O)[O-])C[N+](C)(C)C	-3.15% (inactive)
N#CC1(O)CCCCC1	12.7% (inactive)

Reference: PubChem BioAssay (Tox21)
